Source: PubChem BioAssay (NCI)
About 79,000 compounds went through this panel and 15% of them were active in at least one assay; those are over-represented in the sample as a whole. A number with no mark means an inactive call. Activity calls are given as the source filed them. Rule as the data show it: active = growth inhibition above about 70%; inactive = the rest.

Test: NCI Yeast Anticancer Drug Screen. Data for the mlh1 rad18 strain (AID 175)
Settings: S. cerevisiae mlh1 rad18 strain growth inhibition, hits give high values
Experimental: Growth inhibition of yeast strains with defined genetic alterations is measured as a screen for potential anti-cancer activity. Selected strains with alterations in DNA damage repair or cell cycle control were exposed to compounds and growth inhibition was measured relative to vehicle treated controls. The strain used in this assay is mlh1 rad18

[1] = at 5.0 µM (retest, dose inferred, filed as 0.5)
[2] = at 50.0 µM (retest, dose inferred, filed as 5.0)

Compound	growth inhibition [1] [%]	growth inhibition [2]	growth inhibition (at 50.0 µM)
O=c1oc2ccccc2c(O)c1/C=N/C(=S)NCc1ccccc1	-36	-12%	-42.5%
CN(C)C(=O)/N=c1\ss/c(=N\C(=S)N(C)C)n1-c1ccccc1	9	92% (active)	62.2%
Cc1cccc(Cl)c1NC(=O)/C=C/c1ccccc1	35	48%	-6.65%
CCCCCC(Oc1ccc(Cl)cc1)C(=O)O (configuration not stated)	-15	89% (active)	83.2% (active)
CCN(CC)CCCC(C)Nc1cc(C)nc2c1ccc1c2ccc2c(NC(C)CCCN(CC)CC)cc(C)nc21 (configuration not stated)	-1	85% (active)	54.2%
Clc1cc2n[nH]nc2c(Cl)c1Cl	6	94% (active)	93.3% (active)
C/C=C/C=C/C(=O)Nc1ccc([N+](=O)[O-])cc1	0	32%	32.4%
CC(C)/C(Cl)=N\OC(=O)Nc1cccc(F)c1	-3	28%	50.8%
Cc1c(Cl)c(S(N)(=O)=O)cc2c1NC=NS2(=O)=O	-3	10%	-16.6%
Nc1nc(-c2ccc(Cl)cc2)c(N=Nc2ccc(Br)cc2)s1	11	97% (active)	98.5% (active)
O=C1NC(=S)S/C1=C\c1cc(Cl)ccc1O	-5	-6%	3.05%
c1ccc([P+](c2ccccc2)(c2ccccc2)C2CCCC2)cc1	11	32%	98.5% (active)
Cc1[nH]c2c(C)c3c([nH]c4ccc(Cl)cc43)c(C)c2c(=O)c1C	-19	-2%	39.1%
CC(CC(=O)c1ccc2sc3ccccc3c2c1)C(=O)O (configuration not stated)	15	59%	56.8%
